From PubChem BioAssay (Tox21) come the findings set out here.

The nature of experiment [1]: qHTS assay to identify small molecule antagonists of the androgen receptor (AR) signaling pathway using the MDA cell line in the presence of 0.5 nM R1881 - cell viability counter screen (AID 1259242). Note: nearly all actives have a fitted effect of over 45% in size. Note: potency is the fitted concentration of half-maximal effect. The procedure, abridged: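 MDA-kb2 cells (human breast carcinoma, stably carrying MMTV-luciferase reporter) were exposed to compounds with 0.5 nM R1881 (final) for 16 hr at 37C, 0% CO2; viability then read as live-cell protease fluorescence (CellTiter-Fluor, 30 min) in the same wells.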
Background: qHTS replaces the single test concentration by a dilution series.

The target of experiment [2] is Estrogen receptor (Homo sapiens) (UniProt P03372). The experiment can be described thus: qHTS assay to identify small molecule antagonists of the estrogen receptor alpha (ER-alpha) signaling pathway using the BG1 cell line in the presence of 0.1 nM 17-beta-estradiol (AID 1259244). Note: nearly all actives have a fitted effect of over 50% in size. Note: potency is the fitted concentration of half-maximal effect. The procedure, abridged: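 VM7Luc4E2 cells (endogenous full-length ER-alpha, stable 4xERE-luciferase) were grown 5 days in phenol red-free medium with charcoal-stripped FBS, then exposed 22 h at 37C to compounds plus 0.1 nM (final) 17beta-estradiol; ONE-Glo luminescence read-out.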

The nature of experiment [3]: qHTS assay to identify small molecule phospholipidosis (PLD) inducers (AID 1259344; active = well fitted curve in the direction sought with a large enough effect; an effect the other way counts as inactive or inconclusive). The procedure, abridged:
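Phospholipidosis is scored by imaging LipidTOX-stained pits in HepG2 cells exposed to compound for 24 h at 37 C; pit counts and integrated intensities per well and per cell serve as outputs.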

Experiment [4] in a line: qHTS assay to identify small molecule HDAC inhibitors - cell viability counter screen (AID 1259365). Note: nearly all actives have a fitted effect of over 50% in size. Note: potency is the fitted concentration of half-maximal effect. In a few lines: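 Following a 2hr exposure of overnight-plated wild-type HCT-116 cells to DMSO-delivered compounds, CellTiter-Glo was added and luminescence recorded after 30min at room temperature.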
A short description of experiment [5]: qHTS assay to identify small molecule agonists of the sonic hedgehog signaling (Shh) pathway - cell viability counter screen (AID 1259366). Note: nearly all actives have a fitted effect of over 50% in size. Note: potency is the fitted concentration of half-maximal effect. In a few lines:
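After a 4hr attachment at 37C, NIH/3T3 cells bearing an integrated Gli1-driven luciferase reporter were dosed with compounds. Treatment lasted 24hr, with the final hour including CellTiter-Fluor for a fluorescence viability measurement.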

Experiment [6] can be described thus: qHTS assay to identify small molecule antagonists of the sonic hedgehog signaling (Shh) pathway - cell viability counter screen (AID 1259367). Note: nearly all actives have a fitted effect of over 55% in size. Note: potency is the fitted concentration of half-maximal effect. In a few lines: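 Cells: 3T3 Gli1-Luc, 2,000/well, 4 hr pre-incubation. Compounds in DMSO, then conditioned medium. Incubation 24 hr, 37C, 5% CO2. CellTiter-Fluor at 23 hr, 1 hr, fluorescence.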
Experiment [7] is described as follows: qHTS assay to identify small molecule antagonists of the sonic hedgehog signaling (Shh) pathway (AID 1259369; calls by dose curve; note: nearly all actives have a fitted effect of over 45% in size; note: potency is the fitted concentration of half-maximal effect). In a few lines: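 NIH/3T3-derived 3T3Gli1-Luc cells with stably integrated Gli1-Luc reporter were preincubated 4hr at 37 C, then given compounds in DMSO plus Shh conditioned medium and incubated 24hr. Firefly luciferase luminescence read after 30min reagent at room temperature.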

Experiment [8] addresses Estrogen receptor beta (Homo sapiens) (UniProt Q92731). The experiment can be described thus: qHTS assay to identify small molecule agonists of the estrogen receptor beta (ER-beta) signaling pathway (AID 1259377; active = well fitted activation curve with a large enough effect in the signal ratio in the repeat runs, not every such curve was filed as active; the % refers to the signal ratio). In a few lines:
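In HEK293T cells bearing a UAS-beta-lactamase reporter under ER-beta control, DMSO-delivered compounds were incubated for 16 hr at 37C. Activity was detected as fluorescence 2 hours after LiveBLAzer B/G FRET substrate addition.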

Experiment [9] in a line: qHTS assay to identify small molecule agonists of the androgen receptor (AR) signaling pathway in the presence of an antagonist - cell viability counter screen (AID 1259379). Note: nearly all actives have a fitted effect of over 25% in size. Note: potency is the fitted concentration of half-maximal effect. The procedure, abridged:
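MDA-kb2 human breast carcinoma cells (stable MMTV-luciferase, AR/GR responsive) were seeded 3,000 cells/well, pre-incubated 5 hr at 37C without CO2, then given 3.0uM nilutamide and compounds at 15 concentrations for 16 hr. Viability was read by CellTiter-Fluor fluorescence.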

The target in experiment [10] is Estrogen receptor (Homo sapiens) (UniProt P03372). The experiment can be described thus: qHTS assay to identify small molecule agonists of the estrogen receptor alpha (ER-alpha) signaling pathway in the presence of an antagonist (AID 1259383; calls by dose curve; note: top concentration of the series differs between compounds; nearly all actives have a fitted effect of over 15% in size). In a few lines: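 VM7Luc4E2 cells (endogenous full-length ER-alpha, 4×ERE-luciferase) were precultured 5 days in phenol red-free medium with 10% charcoal-stripped FBS, given 10.0nM ICI-182,780 (final), then treated with compounds at 15 concentrations for 22hr at 37C; luminescence read with ONE-Glo.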

Experiment [11] can be described thus: qHTS assay to identify small molecule agonists of the estrogen receptor alpha (ER-alpha) signaling pathway in the presence of an antagonist - cell viability counter screen (AID 1259386). Note: nearly all actives have a fitted effect of over 30% in size. Note: potency is the fitted concentration of half-maximal effect. In a few lines:
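VM7Luc4E2 cells (endogenous full-length ER-alpha, 4×ERE-luciferase) were held 5 days in phenol red-free medium with 10% charcoal-stripped FBS, plated, then given 10.0nM ICI-182,780 and compounds at 15 concentrations for 22hr at 37C; viability read by CellTiter-Fluor fluorescence.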

A short description of experiment [12]: qHTS assay to identify small molecule agonists of the sonic hedgehog signaling (Shh) pathway (AID 1259368; calls by dose curve; note: series mostly up to about 92 µM; nearly all actives have a fitted effect of over 15% in size). In a few lines: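 NIH/3T3-derived 3T3Gli1-Luc cells carrying a stably integrated Gli1 response element–firefly luciferase reporter were plated, left 4 hr at 37 C, then given compounds in DMSO for 24 hr. Luminescence was read 30 min after adding luciferase reagent.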

A short description of experiment [13]: qHTS assay to identify small molecule agonists of the estrogen receptor beta (ER-beta) signaling pathway - cell viability counter screen (AID 1259380). Note: potency is the fitted concentration of half-maximal effect; nearly all actives have a fitted effect of over 30% in size. In a few lines:
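ER-beta-UAS-bla HEK293T cells in medium with 2% charcoal-stripped FBS were preincubated 6 hr at 37C, dosed with compound in DMSO for 16 hr, then after the bla read, CellTiter-Glo was added for 30 min at room temperature; luminescence recorded.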

For experiment [14], the target named is Androgen receptor (Homo sapiens) (UniProt P10275). The experiment can be described thus: qHTS assay to identify small molecule agonists of the androgen receptor (AR) signaling pathway in the presence of an antagonist (AID 1259381; calls by dose curve; note: nearly all actives have a fitted effect of over 15% in size). In a few lines:
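MDA-kb2 human breast carcinoma cells carrying an MMTV-luciferase reporter (AR- and GR-responsive) were treated with compounds at 15 concentrations plus 3.0uM final nilutamide for 16hr at 37C without CO2; luminescence was read after ONE-Glo addition.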

Experiment [15] in a line: qHTS assay to identify small molecule agonists or antagonists of the thyroid stimulating hormone receptor (TSHR) signaling pathway - wild type cell line counter screen (AID 1259384; calls by dose curve). In a few lines: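 Counter screen in untransfected Hek293: compounds (15-point titration, triplicate) plus phosphodiesterase inhibitor Ro20-1724 added after 18 h plating; 30 min RT. Intracellular cAMP via competitive d2/cryptate immunoassay, 1 h incubation.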

Experiment [16] addresses Thyrotropin receptor (Homo sapiens) (UniProt P16473). Nature of the experiment: qHTS assay to identify small molecule antagonists of the thyroid stimulating hormone receptor (TSHR) signaling pathway (AID 1259385; calls by dose curve; note: nearly all actives have a fitted effect of over 20% in size; note: potency is the fitted concentration of half-maximal effect). In a few lines: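 Antagonist mode: compound-treated TSHR-expressing HEK293 cells were stimulated with 1.5 ng/mL TSH (final) in presence of Ro20-1724 for 30 min at RT. HTRF cAMP detection after 1 h; each compound tested at 15 concentrations, triplicate.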

The nature of experiment [17]: qHTS assay to identify small molecule HDAC inhibitors (AID 1259364). Note: top concentration of the series differs between compounds; nearly all actives have a fitted effect of over 45% in size. In a few lines:
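Wild-type HCT-116 cells were plated overnight, exposed to compounds for 2 h at 37 °C, then given HDAC-Glo class I/II luminogenic reagent for 30 min at room temperature before luminescence was read.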

Experiment [18] addresses Estrogen receptor beta (Homo sapiens) (UniProt Q92731). The experiment can be described thus: qHTS assay to identify small molecule antagonists of the estrogen receptor beta (ER-beta) signaling pathway (AID 1259378; active = well fitted inhibition curve with a large enough effect in the signal ratio in the repeat runs, not every such curve was filed as active; the % refers to the signal ratio; note: potency is the fitted concentration of half-maximal effect). The procedure, abridged: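 Antagonist mode: compounds added to beta-lactamase reporter HEK293T ER-beta-UAS cells stimulated with E2 (1nM final), 16 hr at 37C. LiveBLAzer B/G FRET substrate, 2 hours room temperature, fluorescence read-out.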

The nature of experiment [19]: qHTS assay to identify small molecule antagonists of the estrogen receptor beta (ER-beta) signaling pathway - cell viability counter screen (AID 1259382). Note: nearly all actives have a fitted effect of over 55% in size. Note: potency is the fitted concentration of half-maximal effect. In a few lines:
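ER-beta-UAS-bla HEK293T cells (2,000/well, 2% charcoal-stripped FBS) were pre-incubated 6 hr at 37C, then given compound plus 1nM final 17-beta-estradiol for 16 hr. Viability was read in the same wells by CellTiter-Glo luminescence after 30 min at room temperature.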

Molecules are shown by their SMILES. “And” between values parts separate entries of the source, which are not always exact repeats. Equal entries are not always repeated. Results filed as inconclusive are left out. The source holds several records for some structures; these can differ, active in one and inactive in another. The source made the active and inactive calls. Unless noted, calls come from the whole dose curve; as a rule, active = well fitted curve in the direction sought with a large enough effect in the repeat runs; inconclusive = weak or mixed curves; inactive = no such curve, though single readings can be large; an effect the other way counts as inactive or inconclusive.

Sequence of Thyrotropin receptor (Homo sapiens) (P16473 whole entry, looked up): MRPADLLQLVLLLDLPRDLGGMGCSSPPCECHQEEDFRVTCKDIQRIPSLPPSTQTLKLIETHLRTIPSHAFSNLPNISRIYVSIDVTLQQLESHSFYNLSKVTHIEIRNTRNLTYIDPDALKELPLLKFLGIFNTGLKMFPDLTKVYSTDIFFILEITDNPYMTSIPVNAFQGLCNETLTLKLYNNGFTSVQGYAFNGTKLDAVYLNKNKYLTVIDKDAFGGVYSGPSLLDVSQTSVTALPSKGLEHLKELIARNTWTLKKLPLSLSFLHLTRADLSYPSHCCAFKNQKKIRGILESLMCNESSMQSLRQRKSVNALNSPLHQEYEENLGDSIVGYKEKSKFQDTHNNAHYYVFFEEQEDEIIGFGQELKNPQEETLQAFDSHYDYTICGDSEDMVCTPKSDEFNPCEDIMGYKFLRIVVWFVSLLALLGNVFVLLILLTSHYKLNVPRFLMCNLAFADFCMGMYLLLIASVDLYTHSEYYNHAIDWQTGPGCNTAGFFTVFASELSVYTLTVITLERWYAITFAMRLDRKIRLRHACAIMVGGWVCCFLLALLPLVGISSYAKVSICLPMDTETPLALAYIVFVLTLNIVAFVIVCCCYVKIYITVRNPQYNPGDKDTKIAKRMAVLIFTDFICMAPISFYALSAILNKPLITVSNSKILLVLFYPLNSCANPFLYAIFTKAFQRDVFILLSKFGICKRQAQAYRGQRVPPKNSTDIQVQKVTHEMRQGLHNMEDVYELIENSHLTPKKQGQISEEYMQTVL
Sequence of Estrogen receptor beta (Homo sapiens) (Q92731 whole entry, looked up): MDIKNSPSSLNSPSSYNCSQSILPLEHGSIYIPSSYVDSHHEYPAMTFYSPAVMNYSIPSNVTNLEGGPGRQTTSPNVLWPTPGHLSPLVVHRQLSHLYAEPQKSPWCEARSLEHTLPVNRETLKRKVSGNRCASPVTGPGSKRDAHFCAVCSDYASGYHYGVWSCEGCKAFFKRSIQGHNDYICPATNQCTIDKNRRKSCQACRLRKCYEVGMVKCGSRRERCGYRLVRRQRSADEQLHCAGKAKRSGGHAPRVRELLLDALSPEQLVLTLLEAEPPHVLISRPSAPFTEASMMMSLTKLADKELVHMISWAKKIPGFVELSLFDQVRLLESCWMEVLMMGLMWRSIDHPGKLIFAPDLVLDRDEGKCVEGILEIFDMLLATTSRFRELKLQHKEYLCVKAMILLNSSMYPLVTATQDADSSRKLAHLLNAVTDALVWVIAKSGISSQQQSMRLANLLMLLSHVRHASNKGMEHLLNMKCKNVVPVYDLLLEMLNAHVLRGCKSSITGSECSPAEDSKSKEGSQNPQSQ
Sequence of Estrogen receptor (Homo sapiens) (P03372 whole entry, looked up): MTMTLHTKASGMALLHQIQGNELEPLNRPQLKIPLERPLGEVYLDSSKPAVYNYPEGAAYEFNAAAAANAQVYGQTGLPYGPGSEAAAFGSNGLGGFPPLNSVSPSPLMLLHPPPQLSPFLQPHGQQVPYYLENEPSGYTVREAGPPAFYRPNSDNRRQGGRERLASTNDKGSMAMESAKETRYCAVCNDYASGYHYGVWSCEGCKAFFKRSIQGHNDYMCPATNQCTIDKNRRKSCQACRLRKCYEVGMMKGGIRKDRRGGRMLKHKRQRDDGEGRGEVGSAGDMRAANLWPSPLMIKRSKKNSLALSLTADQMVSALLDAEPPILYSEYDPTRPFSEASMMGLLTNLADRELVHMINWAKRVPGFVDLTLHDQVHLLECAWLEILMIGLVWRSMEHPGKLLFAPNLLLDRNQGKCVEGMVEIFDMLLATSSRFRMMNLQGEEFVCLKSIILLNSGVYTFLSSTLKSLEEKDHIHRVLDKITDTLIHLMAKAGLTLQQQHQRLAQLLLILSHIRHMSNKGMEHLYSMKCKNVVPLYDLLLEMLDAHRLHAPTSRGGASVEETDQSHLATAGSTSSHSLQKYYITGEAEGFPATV
Sequence of Androgen receptor (Homo sapiens) (P10275 whole entry, looked up): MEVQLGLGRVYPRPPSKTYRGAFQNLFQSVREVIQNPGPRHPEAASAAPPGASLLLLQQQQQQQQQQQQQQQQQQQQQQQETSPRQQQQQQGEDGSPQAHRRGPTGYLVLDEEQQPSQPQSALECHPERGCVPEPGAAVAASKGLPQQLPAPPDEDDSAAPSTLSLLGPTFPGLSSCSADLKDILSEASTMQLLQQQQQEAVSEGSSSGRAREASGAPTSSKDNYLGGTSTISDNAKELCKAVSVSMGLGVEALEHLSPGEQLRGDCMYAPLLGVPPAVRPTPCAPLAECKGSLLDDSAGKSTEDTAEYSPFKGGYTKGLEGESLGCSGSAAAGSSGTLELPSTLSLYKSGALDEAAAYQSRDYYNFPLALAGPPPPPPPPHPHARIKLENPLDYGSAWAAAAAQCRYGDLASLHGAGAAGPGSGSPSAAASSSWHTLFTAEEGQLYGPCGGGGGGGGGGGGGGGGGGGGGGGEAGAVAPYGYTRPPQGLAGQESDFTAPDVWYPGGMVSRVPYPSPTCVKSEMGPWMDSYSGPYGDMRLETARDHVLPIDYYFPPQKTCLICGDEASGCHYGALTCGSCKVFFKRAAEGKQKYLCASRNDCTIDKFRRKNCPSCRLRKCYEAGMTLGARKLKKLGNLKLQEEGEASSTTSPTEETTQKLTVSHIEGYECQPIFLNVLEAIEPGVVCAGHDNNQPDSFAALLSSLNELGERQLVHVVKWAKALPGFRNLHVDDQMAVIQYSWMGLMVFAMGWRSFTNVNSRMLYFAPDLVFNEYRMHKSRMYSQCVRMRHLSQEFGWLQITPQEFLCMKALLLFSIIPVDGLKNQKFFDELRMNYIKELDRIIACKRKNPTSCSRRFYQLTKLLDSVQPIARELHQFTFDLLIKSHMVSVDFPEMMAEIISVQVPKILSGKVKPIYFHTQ

In the case of `COc1c(C)c2c(c(O)c1C/C=C(\C)CCC(=O)O)C(=O)OC2`, the Potency entry in [1], in [2], in [3], in experiment [4], in experiment [5] and in [6] was “inactive” each time. Also, the Potency result in [7], in experiment [8], in experiment [9], in experiment [10] and in experiment [11] was “inactive” in each case.

`CSc1ccc(/C=C2/C(C)=C(CC(=O)O)c3cc(F)ccc32)cc1`: the Potency result in experiment [1], in experiment [2], in experiment [3], in experiment [4], in experiment [6] and in experiment [12] was “inactive” in each case. In addition, the Potency entry in [9], in experiment [14], in experiment [10], in experiment [16] and in [11] was “inactive” throughout. For the same compound, in experiment [13], the Potency was 10.6 µM (active). Moreover, the call in experiment [15] was inactive.

Turning to `CSc1cnc(C)cn1`, the Potency result in experiment [1], in experiment [2], in [17], in experiment [4], in experiment [5] and in experiment [6] was “inactive” in each case. In addition, the Potency result in experiment [12], in experiment [7], in experiment [8], in [18], in [9] and in experiment [19] was “inactive” throughout. Also, the Potency result in experiment [10], in experiment [16] and in [11] was “inactive” throughout. Besides, in experiment [15], the compound was classed as inactive.

In the case of `CCCC(c1cc(C(C)(C)C)c(O)cc1C)c1cc(C(C)(C)C)c(O)cc1C`, the Potency in experiment [1] was 49.2 µM (active); in [2], 27.6 µM (active); in [4], 49.2 µM (active); in experiment [5], 22 µM (active); in experiment [6], 17.4 µM (active); in experiment [9], 31 µM (active). The Potency is 12.3 µM (active) in [13], 13.9 µM (active) in experiment [19] and 61.9 µM (active) in experiment [11]. Further, the Potency entry in [17], in experiment [12] and in experiment [10] was “inactive” each time. In experiment [15], the compound was classed as inactive.

Turning to `Clc1ccccc1C(c1ccccc1)(c1ccccc1)n1ccnc1`, the Potency in experiment [1] is 43.3 µM (active) and inactive; in experiment [2] it was 24.3 µM (active) and inactive; in experiment [6], 13.7 µM (active); in experiment [7], 13.3 µM (active); in [18], 8.41 µM (active); in experiment [9], 30.6 µM (active) and inactive. Moreover, the Potency in experiment [13] was 17.2 µM (active); in experiment [19] it was 15.4 µM (active); in experiment [16], 54.5 µM (active); in experiment [11] it was 54.5 µM (active) and inactive. For the same compound, the Potency entry in experiment [4], in experiment [12], in experiment [8] and in [10] was “inactive” in each case.

`C[C@H](CCC(=O)O)[C@H]1CC[C@H]2[C@@H]3CC[C@@H]4C[C@H](O)CC[C@]4(C)[C@H]3CC[C@]12C`: the Potency entry in experiment [1], in experiment [2], in experiment [17], in experiment [4], in [5] and in experiment [6] was “inactive” in each case. In addition, the Potency result in [9], in [10] and in [11] was “inactive” each time. Also, the Potency in [13] was 48.4 µM (active) and 48.6 µM (active); in [19], 19.3 µM (active).

Regarding `CCCCCCCC/C=C\CCCCCCCCOCCO`, the Potency was 20 µM (active) in experiment [1]; 2.51 µM (active) in experiment [2]; 63.1 µM (active) in experiment [6]; 14.1 µM (active) in experiment [7]; 28.2 µM (active) in [9]; 28.2 µM (active) in experiment [13]. For the same compound, the Potency in experiment [19] was 28.2 µM (active); in experiment [16] it was 89.1 µM (active); in experiment [11], 35.5 µM (active). For the same compound, the Potency result in experiment [17], in experiment [4] and in [10] was “inactive” each time. Also, the compound was classed as inactive in experiment [15].

On to `O=CC=C(c1ccccc1)c1ccccc1`, for which the Potency result in [1], in experiment [17], in [4], in experiment [12], in [10] and in experiment [16] was “inactive” in each case. For the same compound, the Potency entry in experiment [11] is “inactive”. In addition, the Potency in experiment [2] was 69.1 µM (active); in experiment [5], 49 µM (active); in experiment [18], 7.76 µM (active); in [13] it was 27.5 µM (active); in [19] it was 27.5 µM (active). Moreover, the result in experiment [15] was inactive.
